# Bioassay records deposited in PubChem by National Center for Advancing Translational Sciences (NCATS).
# hNpr1 antagonist: human Npr1 receptor antagonism | P16066 | HEK293 hNpr1 GloSensor cGMP, ANP-stimulated luminescence | Potency, µM (top dose mostly 46.3 µM), for inactives: at the highest dose activity change, negative = inhibition, hits mostly inhibitors | 76,000 compounds, 1.6% hits | AID 1347048; calls by dose curve; further: nearly all actives have a fitted effect of over 60% in size
#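 HEK293 cells stably expressing human Npr1 and cGMP GloSensor pGS-40F, loaded 2 h with 2% GloSensor reagent, given compound 30 min at room temperature. Luminescence read before and 20 min after 0.1 nM hNppA.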
# FLuc inh: Photinus pyralis luciferase inhibition | purified P. pyralis luciferase, luminescence, biochemical | Potency, µM (highest dose often 115 µM), most hits filed as inhibitors | 76,000 compounds, 2.5% hits | AID 1347043; further: nearly all actives have a fitted effect of over 65% in size
# Target sequence (P08659 whole entry, looked up): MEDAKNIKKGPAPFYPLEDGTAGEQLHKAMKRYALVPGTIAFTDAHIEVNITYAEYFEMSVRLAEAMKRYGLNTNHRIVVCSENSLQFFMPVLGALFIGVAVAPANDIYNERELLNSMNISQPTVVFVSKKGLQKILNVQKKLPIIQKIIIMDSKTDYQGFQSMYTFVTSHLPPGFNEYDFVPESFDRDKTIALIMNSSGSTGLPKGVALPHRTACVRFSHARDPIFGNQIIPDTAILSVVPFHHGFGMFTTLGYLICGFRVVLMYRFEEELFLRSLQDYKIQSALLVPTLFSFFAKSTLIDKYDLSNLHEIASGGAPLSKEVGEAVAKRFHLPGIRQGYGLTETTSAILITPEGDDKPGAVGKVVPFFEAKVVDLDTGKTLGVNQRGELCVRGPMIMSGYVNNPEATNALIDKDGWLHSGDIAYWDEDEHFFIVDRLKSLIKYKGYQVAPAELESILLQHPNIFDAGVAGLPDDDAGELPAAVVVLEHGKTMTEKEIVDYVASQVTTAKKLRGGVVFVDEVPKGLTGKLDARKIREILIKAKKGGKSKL
#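 Biochemical qHTS: compound (6-point titration) added to 10uM D-luciferin plus 10uM ATP in Tris acetate pH 7.5 buffer with Mg, Tween-20 and BSA, then purified enzyme at 10nM; light output imaged.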
# 3T3 cytotox: NIH 3T3 cell cytotoxicity; Potency, µM (top dose mostly 96.7 µM), for the others: at the highest dose activity change, negative = cytotoxicity, actives largely listed as inhibitors; 94,000 compounds, 4.3% hits; NIH 3T3 viability, CellTiter-Glo ATP luminescence, 48-72 h; further: nearly all actives have a fitted effect of over 55% in size
#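 Mouse fibroblast NIH 3T3 cells, 400 per well, received compound via pintool and were incubated for 48 or 72 hr prior to CellTiter-Glo ATP luminescence measurement.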
# HEK293 tox: cytotoxic compounds in HEK 293 cells | HEK 293 viability, ATP luminescence (CellTiter-Glo), 48-72 h | Potency, µM (top dose mostly 115 µM), without a hit: top-dose activity change, negative = cytotoxicity, usual class: inhibitors | 94,000 compounds, 6.6% hits | AID 1345083; further: nearly all actives have a fitted effect of over 60% in size
#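 Cells seeded first (HEK 293, 250 cells/well), then compound added by pintool. Incubation ran 48 or 72 hr at 37 degree Celsius. CellTiter-Glo was added and luminescence imaged after 10 min at room temperature.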
# GPT2 inhibitor: blocks human glutamate pyruvate transaminase 2; Recombinant GPT2, coupled pyruvate oxidase/HRP Amplex Red fluorescence; Potency, µM (series often up to 57.7 µM), inactives show top-dose activity change, negative = inhibition, usual class: inhibitors; 100,000 compounds, 0.25% hits; further: nearly all actives have a fitted effect of over 60% in size
#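 Fluorescence of coupled pyruvate oxidase/HRP/Amplex Red system (50uM Amplex, 30 min, dark) reports pyruvate formed by GPT2. Enzyme reaction: 10ng/uL GPT2, 2mM L-alanine, 250uM a-KG, 30 min room temperature, pH 7.5; 50uM AOA control.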
# * hit, by the source's call; i = inactive; u = inconclusive; x = not tested or not shown; ! = a repeat was not active; [ ] = another dose, or the depositor's remark. Only some compounds are listed: those with a hit (about 10% of all), similar ones and a draw of the others. Unless noted, the call rests on the fitted dose curve; in most records, active means well fitted curve in the direction sought with a large enough effect; inconclusive means small, poorly fitted or top-dose-only effect, or another doubt; inactive means no such curve, though single readings can be large; an effect the other way counts as inactive or inconclusive. On the % scale 0 is the no-effect control and ±100 the full control effect; potency means the concentration at half of the fitted maximal effect.
SMILES,hNpr1 antagonist,FLuc inh,3T3 cytotox,HEK293 tox,GPT2 inhibitor
CNC(=O)c1cc(C2CC2)nc2onc(C3CCN(C(=O)c4cccnc4)C3)c12 (stereo not given),x,x,-4%,i,x
CCOc1cc(=O)n2c(c1C(=O)Nc1ccc(OC)cc1C)CCCC2,5%,i,3%,6%,i
CN1CCN(c2cc(=O)c3ccnc(-c4ccccc4O)c3o2)CC1,-7%[70.6 µM],i,22µM*,-5%[172 µM],2%[88.5 µM]
COc1ccc(-c2noc([C@@H]3Cc4nc[nH]c4CN3Cc3ccc(CO)o3)n2)cc1,-5%[70.6 µM],40µM*,-25%[138 µM],-24%[172 µM],3%[88.5 µM]
O=C(c1ccc(F)cc1)N1Cc2[nH]cnc2C[C@H]1c1nc(-c2ccc3c(c2)OCO3)no1,-18%[70.6 µM],32µM*,u,u,i
CCCNC(=O)C1COC2(CCN(C(=O)c3ccc(OC)cc3)CC2)N1C(=O)c1ccccc1 (stereo not given),2%,i,-2%,-1%,i
CCOc1ccc(-c2cc3c(=O)n(CC(O)c4ccc(C(C)C)cc4)ccn3n2)cc1 (stereo not given),3%,i,-15%,6%,i
CN1CCOc2c(C(=O)NCCC(N)=O)cc(-c3ccccc3OC(F)(F)F)cc21,1%[70.6 µM],i,u,u,-6%[88.5 µM]
CCCN1CCC2(CCN(C(=O)OC)CC2)Oc2ccccc21,0%[70.6 µM],i,u,100µM*,i
c1cncc(C2=NOC3(CCCN(Cc4cccc5ccccc45)C3)C2)c1 (stereo not given),x,x,u,u,i
CC1=C[C@@H](CNC(=O)c2cnccn2)[C@H](C(C)C)C[C@H]1CC(=O)O,6%[70.6 µM],i,-23%[138 µM],1%[172 µM],-6%[88.5 µM]
O=C(Nc1cccc(Cl)c1)c1ccc2nc(-c3cccnc3)oc2c1,x,x,-22%,-30%,0%
CC(C)NC(=O)C1=NOC2CN(C(=O)c3ccn(C)n3)CC12 (stereo not given),x,x,i,-2%,4%
CC1=C[C@@H](CC#N)[C@H](C(C)C)C[C@H]1CC(=O)N1CCC(C)CC1,-14%[70.6 µM],i,u,71µM*,5%[88.5 µM]
Cn1cccc1CN1CCC2(CC1)CC(=O)c1ccc(Cl)cc1O2,-12%[70.6 µM],u,u,45µM*,i
Cc1noc2c(NC3CCN(C)CC3)cc(-c3cccc(C(F)(F)F)c3)nc12,5%[70.6 µM],i,u,40µM*,-18%[88.5 µM]
c1cncc(-c2cnc3n[nH]c(-c4ccc5c(c4)OCO5)c3n2)c1,-18%[70.6 µM],i,u,28µM*,0%[88.5 µM]
CN(Cc1ccccc1C(F)(F)F)C(=O)c1ccccc1Cl,0%[70.6 µM],i,-30%[138 µM],u,i
CCN(C(=O)CCC(=O)N1CCCC(Cc2nncn2-c2ccccc2)C1)c1ccccc1 (stereo not given),0%,i,-23%,-2%,i
COc1ccc(NC(=O)COc2ccc(NC(=O)C3CC3)cn2)cc1,-1%,i,-16%,1%,i
COc1cccc(N2CC(C(=O)NCCc3ccc(Cl)cc3)NC2=O)c1 (stereo not given),10%,i,u,-24%,i
CC(C)(C)C(=O)N1CCC2(CC1)CC(c1cccc(C(F)(F)F)c1)=NO2,x,x,-26%,u,x
CC(C)(C)C(=O)N[C@H]1C[C@@H](Cc2cc(COc3ccccc3)on2)C1(C)C,-23%[70.6 µM],i,u,u,-18%[88.5 µM]
COc1ccc(C(=O)N2CCC3(CC2)N(C)C(=O)CS3(=O)=O)cc1,4%,i,i,-4%,i
O=C(Nc1ccc2ncnc(N3CCCCC3)c2c1)c1cncc(Br)c1,-25%,i,-17%,u,1%
SMILES,hNpr1 antagonist,FLuc inh,3T3 cytotox,HEK293 tox,GPT2 inhibitor
O=C(c1ccncc1)N1CCC2(CC1)CC(c1cccc(C(F)(F)F)c1)=NO2,x,x,-23%,89µM*,x
COC(=O)CNC(=O)c1cc(-c2ccc(C)cc2C)nc2c1cnn2C,x,x,-33%,-1%,i
CN1CCCC2(C1)CN(Cc1cccnc1)c1ccc(C(=O)Nc3ccc(F)cc3)cc12 (stereo not given),3%[70.6 µM],i,u,u,-2%[88.5 µM]
CC1(C(=O)Nc2ccccc2)COCc2cnc(Nc3ccccc3)nc21 (stereo not given),-15%[70.6 µM],i,u,79µM*,-18%[88.5 µM]
CN(c1ccccc1)c1ccc2nnc(-c3cc(C(=O)NCc4cccnc4)ccn3)n2n1,-1%[70.6 µM],i,25µM*,100µM*,3%[88.5 µM]
CN(C(=O)c1ccccc1)C1CCOc2ccccc21 (stereo not given),6%[70.6 µM],i,-15%[138 µM],-13%[172 µM],u
CN(Cc1cccc(C(F)(F)F)c1)C(=O)c1ccccc1Cl,-4%[70.6 µM],i,89µM*,56µM*,i
Cc1ccc(NC(=O)CN2C(=O)NC(c3ccc(Cl)cc3)C3=C2COC3=O)cc1Cl (stereo not given),u,u,28µM*,32µM*,i
Cc1cccc(-c2cccc(CN3CCC(N[S+](=O)([O-])c4c(C)noc4C)CC3)c2)c1,x,x,32µM*,28µM*,-12%
O=C(Nc1ccc(Cl)cc1)NC1CCN(C(=O)c2ccc(-c3cccs3)cc2)CC1,x,x,u,u,i
CCn1ccc(C(=O)N2CCOc3ccc(CN4CCCCC4)cc3C2)n1,3%,i,-11%,-12%,i
CN1CCCN(S(=O)(=O)c2ccc(C(F)(F)F)cc2)c2ccccc21,-3%,i,u,40µM*,u
Cc1nn2c(c1-c1ccccc1C(C)C)N(Cc1ccc(C(=O)O)cc1)CCC2,0%[70.6 µM],i,7.1µM*,u,i
Cc1noc(C)c1CN1CCc2ncc(C(=O)Nc3ccccc3)n2CC1,-2%[70.6 µM],i,u,-23%[172 µM],i
COc1ccc(F)cc1-c1cccc(C(=O)NCCNC(=O)c2ccc(Cl)nc2)c1,x,x,u,40µM*,-6%
Fc1cccc(NC2CCCN(Cc3cccn3-c3nccs3)C2)c1 (stereo not given),-5%,i,u,45µM*,i
O=C(Cc1cccc(F)c1)N1CCOCC12CCN(Cc1ccccc1)CC2,-1%[70.6 µM],i,100µM*,u,-12%[88.5 µM]
O=C(Cc1ccc(N(Cc2ccccc2)C(=O)c2ccco2)cc1)NCc1ccc(F)cc1,-13%,i,u,40µM*,i
CCc1nncn1C1CCN(C(=O)c2cc(C)cc(C)c2)CC1,1%,i,-16%,-5%,-5%
Cc1nn2c(c1-c1cccnc1N1CCOCC1)N(Cc1ccccc1)CCC2,-27%[70.6 µM],i,u,63µM*,-18%[88.5 µM]
COC(=O)[C@@H]1Cc2c([nH]c3ccccc23)[C@H]2C[C@H](NCc3cccs3)C[C@@H](c3ccccc3)N21,-23%,i,25µM*,u,-15%
Cc1ccc(-c2noc(CCCC(=O)N3CCC(c4nc(C(=O)N5CCCC5)c(C)o4)CC3)n2)cc1,x,x,u,35µM*,i
